Unmarked numbers belong to inactive results. Some of the results follow. Calls of active or inactive are those of the source. Unless noted, no stated cut-off is given here; in the data, active means inhibition above about 25%; inactive means the rest.
Experiments:
[1] = biological target: Receptor-interacting serine/threonine-protein kinase 2 (Homo sapiens) (UniProt O43353); experiment: NOD2-RIPK2 binding disruptors, retest, confirmation, fluorescence, CHO cells, BLA complementation, triplicate (AID 624370;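 active means mean inhibition across replicates above a set limit taken from the earlier primary screen, cut at about 21% in these data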;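 further: 0% = DMSO-only wells and the high end = clavulanate BLA-blocked wells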); details: CCF4 FRET, at 4.98 µM, active compounds read high
[2] = beta-lactamase reporter inhibitors in CHO cells, confirmation, artefact control for NOD2-RIPK2 interaction inhibitor project, cell-based, CHO-K1 CMV-bla, CCF4 FRET, fluorescence (AID 624371;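 active means mean inhibition above the low-control mean inhibition plus three low-control SD, cut at about 11% in these data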;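 further: 0% = DMSO only wells and 100% = clavulanate high control wells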); details: CCF4 FRET ratio, counterscreen, at 4.98 µM, active compounds read high
[3] = biological target: Nuclear receptor coactivator 1 (Homo sapiens) (UniProt Q15788); experiment: SRC1 coactivator transcriptional activity inhibitors, confirmation, cell-based, luminescence, quadruplicate (AID 588820;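 active means mean inhibition above 46.68%, the untreated control wells mean plus 3 SD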;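 further: 0% = DMSO wells and 100% = gossypol 36 µM treated wells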); details: HEK293 GAL4-SRC1 luciferase reporter, at 3.6 µM, active compounds read high
[4] = VP16 transactivation inhibitors, counter-screen for SRC1 inhibitor project, cell-based, luminescence, high throughput (AID 588824); details: cell-based VP16 transactivation luciferase luminescence; at 3.6 µM; active compounds read high
[5] = test system: transactivating tegument protein VP16 (Human herpesvirus 1); experiment: VP16 transactivation reporter inhibitors, counter-screen for SRC2 inhibitor project, cell-based, luminescence, single concentration (AID 652007; in the data active means inhibition above about 36%); details: cell-based VP16 transactivation luciferase reporter, at 8.9 µM, active compounds read high
[6] = biological target: Nuclear receptor coactivator 2 (Homo sapiens) (UniProt Q15596); experiment: SRC2 coactivator transcriptional activity inhibitors, confirmation, cell-based, luminescence, HEK293, triplicate (AID 652008;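 active means mean inhibition above 46.5%, the solvent-only control mean plus 3 SD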;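 further: 0% = DMSO-treated cells and 100% = Gossypol at 36 µM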); details: HEK293 GAL4-SRC2 luciferase reporter, at 8.9 µM, active compounds read high
[7] = Gal4-VP16 luciferase reporter inhibitors, counter-screen for COUP-TFII antagonist project, cell-based, luminescence, HEK293 (AID 687007; in the data active means inhibition above about 13%); details: at 8.5 µM, active compounds read high
[8] = biological target: COUP transcription factor 2 (Homo sapiens) (UniProt P24468); experiment: NR2F2 transcriptional activity inhibitors, confirmation, cell-based, luciferase reporter, HEK293, triplicate (AID 687008;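 active means mean inhibition over three repeats above a set limit taken from the earlier primary screen, cut at about 38% in these data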;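 further: 100% = cells given the luciferase reporter alone without the COUP-TF2 vector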); details: HEK293 NGFI-A luciferase reporter, luminescence; at 8.5 µM; active compounds read high
[9] = StAR promoter reporter inhibitors, counter-screen for LRH-1 inverse agonist project, cell-based, luminescence, high throughput (AID 651611; in the data active means inhibition above about 28%); details: StAR promoter luciferase reporter counterscreen, at 3.6 µM, active compounds read high
[10] = biological target: Nuclear receptor subfamily 5 group A member 2 (Homo sapiens) (UniProt O00482); experiment: LRH-1 (NR5A2) inverse agonists, retest, confirmation, cell-based, luminescence (AID 651613; in the data active means inhibition above about 42%;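 further: HEK293T cells co-transfected with LRH-1 and StAR promoter luciferase reporter; 0% = vehicle wells and 100% = parental cells lacking receptor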); details: cell-based LRH-1 luciferase reporter, inverse agonism; at 3.6 µM; active compounds read high
[11] = biological target: Steroidogenic factor 1 (Homo sapiens) (UniProt Q13285); experiment: SF1 (NR5A1) inverse agonists, counter-screen for LRH-1 inverse agonist project, cell-based, luminescence, high throughput (AID 651614; in the data active means inhibition above about 44%;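 further: cells cotransfected with StAR promoter reporter and SF1 expression vector; 0% = vehicle on cells with receptor and 100% = vehicle on cells lacking receptor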); details: cell-based SF1 luciferase reporter, at 3.6 µM, active compounds read high
[12] = VP16 transactivation reporter inhibitors, counter-screen for LRH-1 inverse agonist project, cell-based, luminescence, high throughput (AID 651615; in the data active means inhibition above about 33%); details: Gal4-VP16 luciferase reporter cells, at 3.6 µM, active compounds read high

Sequence of Nuclear receptor coactivator 1 (Homo sapiens) (Q15788 whole entry, looked up, the tested form may be a part): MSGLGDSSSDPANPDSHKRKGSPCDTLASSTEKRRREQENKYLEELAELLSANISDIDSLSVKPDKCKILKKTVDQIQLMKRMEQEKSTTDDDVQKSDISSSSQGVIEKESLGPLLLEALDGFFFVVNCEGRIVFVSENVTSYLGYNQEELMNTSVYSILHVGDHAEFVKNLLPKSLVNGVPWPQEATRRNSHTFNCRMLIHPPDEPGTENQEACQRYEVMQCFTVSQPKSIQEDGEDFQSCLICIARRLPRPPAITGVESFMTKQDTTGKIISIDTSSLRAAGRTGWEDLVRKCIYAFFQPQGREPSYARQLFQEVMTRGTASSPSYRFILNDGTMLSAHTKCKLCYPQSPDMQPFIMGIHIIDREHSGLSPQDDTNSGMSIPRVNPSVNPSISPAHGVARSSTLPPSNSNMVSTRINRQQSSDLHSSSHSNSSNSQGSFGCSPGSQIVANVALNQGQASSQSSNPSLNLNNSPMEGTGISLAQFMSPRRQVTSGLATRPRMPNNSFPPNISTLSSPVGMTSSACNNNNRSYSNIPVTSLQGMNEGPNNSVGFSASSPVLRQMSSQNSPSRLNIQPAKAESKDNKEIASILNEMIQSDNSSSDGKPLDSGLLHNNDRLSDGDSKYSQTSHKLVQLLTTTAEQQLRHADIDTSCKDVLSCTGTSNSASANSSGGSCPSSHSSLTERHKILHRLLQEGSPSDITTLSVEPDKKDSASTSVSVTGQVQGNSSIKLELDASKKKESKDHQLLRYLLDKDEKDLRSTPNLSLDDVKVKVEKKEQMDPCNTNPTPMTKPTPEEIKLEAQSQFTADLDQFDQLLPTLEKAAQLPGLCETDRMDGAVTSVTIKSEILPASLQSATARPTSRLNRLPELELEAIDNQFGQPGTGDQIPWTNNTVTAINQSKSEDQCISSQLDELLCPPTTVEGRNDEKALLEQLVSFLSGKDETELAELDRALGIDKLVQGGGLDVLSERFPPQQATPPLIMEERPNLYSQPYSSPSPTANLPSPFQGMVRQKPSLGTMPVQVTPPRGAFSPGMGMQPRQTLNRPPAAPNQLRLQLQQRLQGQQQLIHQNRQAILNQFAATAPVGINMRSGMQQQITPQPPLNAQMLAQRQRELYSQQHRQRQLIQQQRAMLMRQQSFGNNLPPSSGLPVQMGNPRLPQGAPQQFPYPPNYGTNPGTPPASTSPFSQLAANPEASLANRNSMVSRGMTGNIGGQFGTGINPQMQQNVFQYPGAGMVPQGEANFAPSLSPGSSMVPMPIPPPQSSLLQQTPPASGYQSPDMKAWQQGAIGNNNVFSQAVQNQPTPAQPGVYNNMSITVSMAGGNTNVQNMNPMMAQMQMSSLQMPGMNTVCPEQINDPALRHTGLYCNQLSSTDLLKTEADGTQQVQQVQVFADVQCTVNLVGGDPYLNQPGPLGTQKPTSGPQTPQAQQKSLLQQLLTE
Sequence of Receptor-interacting serine/threonine-protein kinase 2 (Homo sapiens) (O43353 whole entry, looked up): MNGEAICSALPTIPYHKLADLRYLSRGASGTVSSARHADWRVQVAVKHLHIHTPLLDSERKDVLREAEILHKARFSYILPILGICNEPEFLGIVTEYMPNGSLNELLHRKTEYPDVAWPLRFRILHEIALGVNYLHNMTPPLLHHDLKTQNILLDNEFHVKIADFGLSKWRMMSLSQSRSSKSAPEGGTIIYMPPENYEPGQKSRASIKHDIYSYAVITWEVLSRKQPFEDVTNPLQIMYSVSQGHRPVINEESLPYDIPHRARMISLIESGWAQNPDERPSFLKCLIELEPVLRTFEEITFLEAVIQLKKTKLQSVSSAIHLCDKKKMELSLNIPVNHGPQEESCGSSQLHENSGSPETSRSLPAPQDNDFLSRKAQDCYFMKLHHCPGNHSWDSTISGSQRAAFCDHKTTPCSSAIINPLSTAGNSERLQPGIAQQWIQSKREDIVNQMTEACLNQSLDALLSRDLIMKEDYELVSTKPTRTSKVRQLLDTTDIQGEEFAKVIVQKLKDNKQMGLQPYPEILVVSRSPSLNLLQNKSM
Sequence of Nuclear receptor coactivator 2 (Homo sapiens) (Q15596 whole entry, looked up, the tested form may be a part): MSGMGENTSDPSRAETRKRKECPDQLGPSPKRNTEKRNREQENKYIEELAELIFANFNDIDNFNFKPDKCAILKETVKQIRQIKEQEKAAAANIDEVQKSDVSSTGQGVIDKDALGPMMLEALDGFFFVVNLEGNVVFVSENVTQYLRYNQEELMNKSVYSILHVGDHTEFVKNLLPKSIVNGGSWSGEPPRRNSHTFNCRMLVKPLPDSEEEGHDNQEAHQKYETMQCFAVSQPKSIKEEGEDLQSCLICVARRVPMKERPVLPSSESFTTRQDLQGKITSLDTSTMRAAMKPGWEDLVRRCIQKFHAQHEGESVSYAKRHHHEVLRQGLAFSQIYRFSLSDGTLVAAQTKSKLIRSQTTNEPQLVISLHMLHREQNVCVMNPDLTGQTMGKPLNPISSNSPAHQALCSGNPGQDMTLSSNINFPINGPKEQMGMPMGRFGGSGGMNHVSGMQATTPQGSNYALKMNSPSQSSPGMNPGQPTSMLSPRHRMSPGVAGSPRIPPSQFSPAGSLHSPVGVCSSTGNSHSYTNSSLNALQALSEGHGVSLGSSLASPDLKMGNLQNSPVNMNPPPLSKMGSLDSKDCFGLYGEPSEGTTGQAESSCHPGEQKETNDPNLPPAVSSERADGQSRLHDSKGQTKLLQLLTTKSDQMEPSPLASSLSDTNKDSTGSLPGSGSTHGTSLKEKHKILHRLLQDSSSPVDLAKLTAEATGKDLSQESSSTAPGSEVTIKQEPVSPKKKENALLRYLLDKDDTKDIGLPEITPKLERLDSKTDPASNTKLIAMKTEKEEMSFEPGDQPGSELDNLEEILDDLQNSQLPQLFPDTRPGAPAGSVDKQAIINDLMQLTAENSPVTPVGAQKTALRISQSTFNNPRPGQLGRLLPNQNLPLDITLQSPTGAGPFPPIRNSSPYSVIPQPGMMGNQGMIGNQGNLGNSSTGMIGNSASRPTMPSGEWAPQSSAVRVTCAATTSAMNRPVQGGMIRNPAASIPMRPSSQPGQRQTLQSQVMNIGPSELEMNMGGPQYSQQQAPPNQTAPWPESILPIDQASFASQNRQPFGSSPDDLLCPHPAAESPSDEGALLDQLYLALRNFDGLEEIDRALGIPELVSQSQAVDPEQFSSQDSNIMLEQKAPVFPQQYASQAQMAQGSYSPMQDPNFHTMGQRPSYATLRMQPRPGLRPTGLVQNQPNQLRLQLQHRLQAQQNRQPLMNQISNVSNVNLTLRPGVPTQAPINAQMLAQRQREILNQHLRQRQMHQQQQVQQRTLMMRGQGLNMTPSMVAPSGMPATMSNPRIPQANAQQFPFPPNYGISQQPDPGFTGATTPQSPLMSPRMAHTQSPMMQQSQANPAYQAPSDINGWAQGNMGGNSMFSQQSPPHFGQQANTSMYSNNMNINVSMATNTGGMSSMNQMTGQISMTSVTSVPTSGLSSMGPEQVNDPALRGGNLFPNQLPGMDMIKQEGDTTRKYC
Sequence of COUP transcription factor 2 (Homo sapiens) (P24468 whole entry, looked up): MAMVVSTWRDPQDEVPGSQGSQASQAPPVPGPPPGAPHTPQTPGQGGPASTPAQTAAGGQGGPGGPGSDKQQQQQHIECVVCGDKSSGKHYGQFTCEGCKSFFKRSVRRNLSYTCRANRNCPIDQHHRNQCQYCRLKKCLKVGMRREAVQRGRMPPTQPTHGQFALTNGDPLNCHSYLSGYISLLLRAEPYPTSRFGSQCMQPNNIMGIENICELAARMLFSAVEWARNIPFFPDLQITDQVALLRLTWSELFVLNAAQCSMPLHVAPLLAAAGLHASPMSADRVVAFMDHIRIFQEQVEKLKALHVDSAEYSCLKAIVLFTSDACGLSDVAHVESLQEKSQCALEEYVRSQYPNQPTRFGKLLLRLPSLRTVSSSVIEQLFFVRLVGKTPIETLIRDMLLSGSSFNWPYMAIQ
Sequence of Steroidogenic factor 1 (Homo sapiens) (Q13285 whole entry, looked up, the tested form may be a part): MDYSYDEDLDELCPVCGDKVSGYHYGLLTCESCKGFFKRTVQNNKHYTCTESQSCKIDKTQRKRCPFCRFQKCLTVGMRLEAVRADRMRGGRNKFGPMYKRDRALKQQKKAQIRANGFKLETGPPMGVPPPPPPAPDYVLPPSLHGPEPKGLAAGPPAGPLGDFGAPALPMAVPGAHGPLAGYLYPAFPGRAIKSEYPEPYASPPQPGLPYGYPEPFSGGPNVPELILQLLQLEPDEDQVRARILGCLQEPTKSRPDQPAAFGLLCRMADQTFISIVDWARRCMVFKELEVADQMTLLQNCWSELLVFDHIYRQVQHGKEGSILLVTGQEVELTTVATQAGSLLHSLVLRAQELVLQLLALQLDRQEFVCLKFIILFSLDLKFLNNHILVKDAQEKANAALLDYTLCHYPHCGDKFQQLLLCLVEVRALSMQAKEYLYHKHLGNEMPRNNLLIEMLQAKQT
Sequence of Nuclear receptor subfamily 5 group A member 2 (Homo sapiens) (O00482 whole entry, looked up): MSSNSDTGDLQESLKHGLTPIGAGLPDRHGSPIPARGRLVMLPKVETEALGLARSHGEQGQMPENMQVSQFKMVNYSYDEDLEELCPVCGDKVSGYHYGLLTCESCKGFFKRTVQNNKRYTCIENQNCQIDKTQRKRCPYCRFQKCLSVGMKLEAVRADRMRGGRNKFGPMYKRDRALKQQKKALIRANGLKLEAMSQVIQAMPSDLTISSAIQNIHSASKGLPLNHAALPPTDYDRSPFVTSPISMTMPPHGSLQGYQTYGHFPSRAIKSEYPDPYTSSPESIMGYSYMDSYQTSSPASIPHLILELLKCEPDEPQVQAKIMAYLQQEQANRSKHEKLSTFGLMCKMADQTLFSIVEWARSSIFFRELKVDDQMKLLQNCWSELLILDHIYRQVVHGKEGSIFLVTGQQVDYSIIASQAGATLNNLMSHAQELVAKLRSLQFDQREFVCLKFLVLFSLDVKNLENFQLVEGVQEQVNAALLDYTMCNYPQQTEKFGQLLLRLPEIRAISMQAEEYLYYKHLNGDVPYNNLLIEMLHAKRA

## Cc1ccc(NC(=O)Cn2sc3ccccc3c2=O)cc1
[1]
  inhibition: 33.2% (active)
[2]
  inhibition: 3.75%

## O=C(CCN1CCc2ccccc2C(O)(c2ccccc2)C1)c1ccc2c(c1)OCCO2 (configuration not stated)
[1]
  inhibition: 3.17%
[2]
  inhibition: -1.26%

## Cc1ccccc1Cn1c(C)nc2ccccc21
[3]
  inhibition: -27.4%
[4]
  inhibition: 29.1% (active)
[5]
  inhibition: 20%
[6]
  inhibition: 27%

## O=C(NCCc1cccc(Cl)c1)c1ccc(OC2CCN(Cc3ccccn3)CC2)cc1
[3]
  inhibition: -20.2%
[4]
  inhibition: -8.94%
[5]
  inhibition: 12.7%
[6]
  inhibition: 39.1%

## C[C@H]1CN([C@@H](C)CO)C(=O)c2cc(-c3cccc(F)c3)cnc2O[C@@H]1CN(C)S(C)(=O)=O
[1]
  inhibition: -4.32%
[2]
  inhibition: -1.39%

## COc1ccc(C2=CC(c3cccc(OC)c3)n3nnnc3N2)cc1 (configuration not stated)
[1]
  inhibition: 3.71%
[2]
  inhibition: 10.4% (active)

## OC[C@@H]1CN(Cc2ccncc2)C[C@H](n2cnc3c(N4CCN(c5ccccc5)CC4)ncnc32)O1
[3]
  inhibition: 2.2%
[4]
  inhibition: 37.8% (active)
[7]
  inhibition: 8.35%
[8]
  inhibition: 44.6% (active)

## COc1ccc(NC(=O)C(c2ccncc2)n2c(=O)c(-c3cc4ccccc4[nH]3)nc3ccccc32)cc1 (configuration not stated)
[1]
  inhibition: 39.5% (active)
[2]
  inhibition: 61.5% (active)

## O[C@H]1C[C@H](c2ccc(Cl)cc2)N(Cc2cccs2)C[C@@H]1n1cc(C2CC2)nn1
[1]
  inhibition: -0.97%
[2]
  inhibition: 0.34%

## Cc1ccc(OCC(=O)NC(=S)Nc2ccccn2)c(Br)c1
[3]
  inhibition: -49%
[4]
  inhibition: -39.2%
[5]
  inhibition: 20.5%
[6]
  inhibition: 37.7%

## CCN(CC)CC(C)(C)C(=O)/C=C/c1ccc(/C=C/C(=O)C(C)(C)CN(CC)CC)cc1
[4]
  inhibition: 84.5% (active)
[9]
  inhibition: 84.9% (active)
[10]
  inhibition: 99.6% (active)
[11]
  inhibition: 95.1% (active)
[12]
  inhibition: 88.8% (active)

## CN1CCN(/N=C/c2ccc(-c3ccc([N+](=O)[O-])cc3)o2)CC1
[1]
  inhibition: 17.4%
[2]
  inhibition: 23.5% (active)

## COc1ccc2c(c1OC)C(=O)OC2Nc1nc(-c2ccccc2)cs1 (configuration not stated)
[1]
  inhibition: 10.3%
[2]
  inhibition: 6.11%

## Cc1nc2sc(C(N)=O)c(N)c2c(C)c1CC(=O)c1ccccc1
[3]
  inhibition: 35.5%
[4]
  inhibition: 5.05%
[5]
  inhibition: -52.2%
[6]
  inhibition: 19.1%

## Cc1ccc(C(=O)c2cccc(N)c2)cc1C
[3]
  inhibition: -41.2%
[4]
  inhibition: 3.5%
[5]
  inhibition: 58% (active)
[6]
  inhibition: 76.3% (active)

## Cc1cc(NC2CCCC2)n2ncc(-c3ccccc3)c2n1
[3]
  inhibition: -78.1%
[4]
  inhibition: -34.6%
[5]
  inhibition: -46.2%
[6]
  inhibition: 36.5%

## Cc1sc2ncnc(N3CCC(C(=O)N(C)CC(=O)Nc4cccc(F)c4)CC3)c2c1C
[3]
  inhibition: 33.5%
[4]
  inhibition: 22.7%
[5]
  inhibition: -11.2%
[6]
  inhibition: 25.1%

## O=[N+]([O-])/C=C/c1ccc2c(ccn2Cc2ccccc2)c1
[1]
  inhibition: 83.3% (active)
[2]
  inhibition: 7.27%

## Cn1nnnc1Sc1ncnc2scc(-c3ccc4c(c3)OCO4)c12
[3]
  inhibition: 0.44%
[4]
  inhibition: 3.16%
[5]
  inhibition: 0.45%
[6]
  inhibition: 21.4%

## CC(=O)N1CCCC(c2cc(C(=O)Nc3ccccc3)no2)C1 (configuration not stated)
[3]
  inhibition: -48.3%
[4]
  inhibition: -15.3%
[5]
  inhibition: -36.7%
[6]
  inhibition: 40.6%

## C=CCNc1ncnc2ccc(Br)cc12
[3]
  inhibition: 30.3%
[4]
  inhibition: 21%
[5]
  inhibition: 1.3%
[6]
  inhibition: 42.1%
[7]
  inhibition: 9.27%
[8]
  inhibition: 22.7%

## CCOC(=O)c1c(C)cc2c(CO)n[nH]c(=O)c2c1C
[3]
  inhibition: 11.6%
[4]
  inhibition: 23.1%
[5]
  inhibition: -8.56%
[6]
  inhibition: 34.9%

## O=C1C(=O)N(CC2COc3ccccc3O2)c2ccccc21 (configuration not stated)
[1]
  inhibition: -7.75%
[2]
  inhibition: -10.2%

## COc1cccc2sc(N(CCCN(C)C)C(=O)CCS(=O)(=O)c3ccccc3)nc12
[1]
  inhibition: 40.3% (active)
[2]
  inhibition: 8.45%

From PubChem BioAssay
